Bioassay records from PubChem BioAssay.
ID4 SMM: ID4 (human) binding; AID 624137; small molecule microarray, Flag-ID4 binding, fluorescence F/B; P47928; calls only; 31,000 compounds, 1.2% hits; call rule not given here;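 note: a binder raises fluorescence above local background on the spot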
Target sequence (P47928 whole entry, looked up): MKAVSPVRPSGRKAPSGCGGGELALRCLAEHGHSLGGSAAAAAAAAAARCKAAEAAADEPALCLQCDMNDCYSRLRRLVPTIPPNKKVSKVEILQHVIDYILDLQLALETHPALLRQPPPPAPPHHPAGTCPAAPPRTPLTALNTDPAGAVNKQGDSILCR
p53 PUMA act: restores mutant p53 pathway signaling in SW480 cells. SW480 PUMA-promoter luciferase, p53 mutant reactivation. activation, % at 9.98 µM. 28,000 compounds, 1.5% hits. AID 624151; in the data active = activation above about 52%
STK33 inh: human STK33 kinase inhibition | ADP-Glo luminescence, MBP substrate | inhibition, % at 12.5 µM | AID 2322 | Q9BYT3 | 27,000 compounds, 0.44% hits; in the data active = inhibition above about 20%
NOMO-1 viab: STK33 inhibitor candidate reducing NOMO-1 cell viability. NOMO-1 AML viability, CellTiter-Glo luminescence, 72 h. inhibition, % (test concentration not listed). 37,000 compounds, 7.5% hits. AID 2330; in the data active = inhibition above about 80%
* marks the source's active call; other numbers are inactive results; i = inactive; u = inconclusive; x = no result shown; + = active, no number. This excerpt belongs to a sample that is enriched for hits.

SMILES	ID4 SMM	p53 PUMA act	STK33 inh	NOMO-1 viab
C[C@@H]1CN([C@H](C)CO)C(=O)c2cccc(NC(=O)NC3CCCCC3)c2O[C@H]1CN(C)Cc1ccc(C(=O)O)cc1	i	6	x	14
COc1ccc(CN(C)C[C@@H]2Oc3c(NC(=O)Nc4ccccc4)cccc3C(=O)N([C@@H](C)CO)C[C@H]2C)cc1	x	x	x	100*
COc1ccc(CN(C)C[C@@H]2Oc3ccc(NS(=O)(=O)c4ccc(OC)cc4)cc3CC(=O)N([C@@H](C)CO)C[C@H]2C)cc1	i	-3	x	x
COc1cc2ncnc(Nc3cccc(O)c3)c2cc1OC	x	-7	43*	-4
COc1ccc(NC(=O)Cn2nnc(-c3ccccc3Cl)n2)cc1Cl	i	-1	0	-8
C[C@H]1CN([C@@H](C)CO)S(=O)(=O)c2ccc(C3=CCCCC3)cc2O[C@@H]1CN(C)S(=O)(=O)c1ccc(F)cc1	i	-48	x	x
C[C@@H]1CCCCO[C@H](CN(C)C(=O)C2CCCCC2)[C@@H](C)CN([C@@H](C)CO)C(=O)c2cc(NC(=O)c3ccncc3)ccc2O1	+	4	x	x
Cc1noc(C)c1S(=O)(=O)N(C)C[C@H]1Oc2ccc(NC(=O)NC(C)C)cc2CC(=O)N([C@@H](C)CO)C[C@H]1C	i	-1	-3	23
C[C@@H]1CCCCO[C@@H](CN(C)CC2CCCCC2)[C@@H](C)CN([C@H](C)CO)C(=O)c2cc(NC(=O)c3ccccc3)ccc2O1	x	x	1	117*
CC(C)c1ccc(OCC(=O)Nc2cccc3ncccc23)cc1	i	24	2	x
O=c1cc(-c2ccccc2)oc2ccc(O)cc12	i	u	1	8
Cc1ccccc1NC(=O)c1ccc(C)c(S(=O)(=O)Nc2cc([N+](=O)[O-])ccc2C)c1	+	1	-2	12
C[C@H]1CN([C@@H](C)CO)C(=O)c2cccc(NC(=O)c3ccncc3)c2O[C@H]1CN(C)Cc1ccc(C(F)(F)F)cc1	i	18	x	5
COc1ccc2c(c1OC)C(=O)OC2[C@H]1c2c(cc3c(c2OC)OCO3)CCN1C (stereo partly specified)	i	x	-2	37
C[C@H]1CN([C@@H](C)CO)C(=O)c2cc(NC(=O)Nc3ccc(C(F)(F)F)cc3)ccc2O[C@@H]1CN(C)C(=O)Nc1ccc(F)cc1	x	x	x	14
C[C@@H]1CN([C@@H](C)CO)C(=O)c2cc(/C=C/c3ccccc3)cnc2O[C@H]1CN(C)C(=O)Nc1ccccc1F	+	3	x	x
C[C@@H]1CN([C@@H](C)CO)C(=O)c2cc(-c3ccncc3)cnc2O[C@H]1CN(C)C	+	x	x	x
O=C1O[C@@H](c2ccccc2)[C@@H](c2ccccc2)N2[C@@H](c3ccccc3OCCO)[C@]3(C(=O)Nc4ccc(C#CCCO)cc43)[C@@H](C(=O)N3CCCCCCC3)[C@H]12	x	x	22*	x
C[C@H](CO)N1C[C@H](C)[C@H](CN(C)CC2CCCCC2)Oc2c(NC(=O)Nc3ccc(C(F)(F)F)cc3)cccc2C1=O	x	x	x	116*
COc1ccc([N+](=O)[O-])cc1NC(=O)COc1ccc(C(C)(C)C)cc1	i	u	0	12
C[C@H](CO)N1C[C@H](C)[C@H](CN(C)C(=O)Nc2ccccc2)Oc2ncc(/C=C/c3ccccc3)cc2C1=O	+	0	0	x
Cc1ccnc(NC(c2cccc(Cl)c2)c2ccc3ccc(C)nc3c2O)c1 (stereo unspecified)	i	-51	1	118*
Cc1cc(C(=O)Nc2cccc3c2O[C@@H](CN(C)Cc2ccc(Oc4ccccc4)cc2)[C@H](C)CN([C@@H](C)CO)C3=O)n(C)n1	x	x	x	102*
Cc1[nH]c2ccccc2c1C(=O)CSc1nnc(N)s1	i	1	-4	27
COc1ccc(-c2oc3c(OC)c(OC)c(OC)c(O)c3c(=O)c2OC)cc1OC	x	-24	7	107*
SMILES	ID4 SMM	p53 PUMA act	STK33 inh	NOMO-1 viab
C[C@H](CO)N1C[C@H](C)[C@H](CN(C)Cc2ccc(C(=O)Nc3ccccc3N)cc2)Oc2ccc(NC(=O)C3CC3)cc2CC1=O	x	x	x	127*
Cc1noc(C)c1S(=O)(=O)Nc1ccc2c(c1)C(=O)N([C@H](C)CO)C[C@H](C)[C@H](CN(C)Cc1ccc(C(=O)Nc3ccccc3N)cc1)OCCCC[C@@H](C)O2	x	x	x	139*
Cc1ccc(-c2nc3ccccc3[nH]2)cc1NC(=O)COc1ccccc1[N+](=O)[O-]	i	-41	9	119*
C[C@H](CO)N1C[C@H](C)[C@H](CN(C)S(=O)(=O)c2cccs2)Oc2ccc(NC(=O)Nc3ccc4c(c3)OCO4)cc2CC1=O	x	x	2	86*
COC(=O)c1cccc(NC(=O)CN(c2ccc(I)cc2)S(C)(=O)=O)c1C	i	-2	2	100*
CCc1cc(O)c(C)c(O)c1C=O	i	-22	-5	x
C=C1C(=O)O[C@@H]2C[C@@]3(C)[C@@H](O)C[C@@H](O)C(=C)[C@@H]3C[C@H]12	i	x	-2	83*
C[C@H](CO)N1C[C@H](C)[C@H](CN(C)Cc2ccc(C(=O)Nc3ccccc3N)cc2)Oc2ccc(NS(=O)(=O)c3cccs3)cc2C1=O	x	x	x	109*
COc1ccc(NC(=O)Nc2ccc3c(c2)CC(=O)N([C@@H](C)CO)C[C@@H](C)[C@@H](CN(C)Cc2ccc(C(=O)Nc4ccccc4N)cc2)O3)cc1	x	x	x	86*
NC(=O)N/N=C/c1ccc([N+](=O)[O-])o1	x	-13	-6	50
COC(=O)c1cccc(NC(=O)CN(c2ccc(Cl)c(C(F)(F)F)c2)S(C)(=O)=O)c1C	i	0	-5	142*
COc1ccc(S(=O)(=O)Nc2ccc3c(c2)CC(=O)N([C@@H](C)CO)C[C@@H](C)[C@@H](CN(C)Cc2ccc(Oc4ccccc4)cc2)O3)cc1	x	x	2	u
O=C1C(c2c(O)[nH]c3ccccc23)=Nc2ccccc21	i	-12	25*	50
CSc1ccc(C(Nc2cc(C)ccn2)c2ccc3ccc(C)nc3c2O)cc1 (stereo unspecified)	i	-17	4	40
COc1ccc(-c2cc(=O)c3c(OC)cc(OC)cc3o2)cc1	x	x	1	-7
